Reference: PubChem BioAssay AID1619 (SRMLSC, 2009)
The campaign covered roughly 220,000 compounds. About 830 (0.38%) were called active.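 Rule for the calls: active = compound inhibiting the enzyme by more than half at any dose during confirmatory dose-response retesting; inconclusive = strong single-dose inhibitors picked by rank but not retested; inactive = the rest.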 Not all results are given here. Results with a measured potency or affinity are listed apart.

Target: Leucine aminopeptidase (Plasmodium falciparum (isolate 3D7)) (UniProt Q8IL11)
Sequence (Q8IL11 whole entry, looked up): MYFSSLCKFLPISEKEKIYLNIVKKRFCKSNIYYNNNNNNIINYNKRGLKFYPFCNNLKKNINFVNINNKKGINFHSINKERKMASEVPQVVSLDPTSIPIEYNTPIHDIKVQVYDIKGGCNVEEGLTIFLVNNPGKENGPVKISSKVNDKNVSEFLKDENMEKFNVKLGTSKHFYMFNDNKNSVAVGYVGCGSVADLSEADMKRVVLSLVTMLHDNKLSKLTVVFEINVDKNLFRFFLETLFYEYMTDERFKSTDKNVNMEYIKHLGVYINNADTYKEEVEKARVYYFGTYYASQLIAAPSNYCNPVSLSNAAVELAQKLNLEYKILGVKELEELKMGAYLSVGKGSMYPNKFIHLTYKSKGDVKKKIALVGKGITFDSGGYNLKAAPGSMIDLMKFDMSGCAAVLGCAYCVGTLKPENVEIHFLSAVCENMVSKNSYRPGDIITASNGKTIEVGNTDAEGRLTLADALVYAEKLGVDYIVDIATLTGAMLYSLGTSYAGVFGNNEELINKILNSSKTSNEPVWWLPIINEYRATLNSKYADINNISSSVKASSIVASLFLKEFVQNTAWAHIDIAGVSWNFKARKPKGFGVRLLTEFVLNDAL
Test: P. falciparum M17LAP inhibitors, primary screen, biochemical, fluorogenic H-Leu-NHMec substrate, 1536-well (AID 1619);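 note: plate controls were full reaction with DMSO carrier for no effect and no enzyme background for full effect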
Conditions: recombinant M17LAP, H-Leu-NHMec fluorogenic kinetic assay; at 30 µM; stronger effect = higher value

inhibition, inactive:
COC(=O)N/N=C(\CCC(=O)O)c1cccs1 6.69%
O=C(O)CC/C(=N\NC(=O)c1ccccc1)c1cccs1 18.4%
Brc1ccc(/C=N/Nc2ncnc3c2cnn3Cc2ccccc2)cc1 -4.47%
COc1ccccc1NC(=O)CSc1ncn(-c2ccccc2)n1 5.61%
CC(C)c1ccc(C(=O)CSc2n[nH]c(-c3ccncc3)n2)cc1 6.54%
O=C(CSc1ccccc1)Nc1ccccc1C(=O)O 18.8%
Cc1nnc(SCC(=O)c2ccc(C(C)C)cc2)s1 -0.89%
NC(=O)SCC(=O)Nc1ccccc1C(=O)O 9.51%
Nc1nc(SCC(=O)Nc2ccc([N+](=O)[O-])cc2Br)n[nH]1 10.2%
COc1ccccc1NC(=O)CSc1nc(N)cc(N)n1 10.8%
CC(C)c1nc(SCC(=O)Nc2ccc([N+](=O)[O-])cc2Br)n[nH]1 6%
Cc1cc(C)cc(N2C(=O)CC(N(C(=O)c3ccco3)c3cc(C)cc(C)c3)C2=O)c1 (stereo not given) 3.47%
CC(C)c1ccc(Nc2ncccc2C(=O)O)cc1 13.8%
CC1CN(Cc2ccc(C#N)cc2Cl)CC(C)O1 (stereo not given) -2.17%
C/C(CCN1CCc2nc(-c3ccccc3)c(-c3ccccc3)cc2C1)=N\O[C@H](C)c1cn([C@H](CO)Cc2ccccc2)nn1 12.6%
Cc1oc(C)c(C(N)=O)c1C(N)=O -4.4%
Cc1cc(C)nc(SCC(=O)Nc2ccc(S(=O)(=O)N3CCCCC3)cc2)n1 -1.67%
COc1ccccc1N1CCN(C(=O)CSc2nc(C)cc(=O)[nH]2)CC1 12.1%
O=C(CSc1ncccn1)Nc1ncc(C(F)(F)F)cc1Cl -4.61%
COc1ccc(NC(=O)CSc2nc(O)cc(=O)[nH]2)c(OC)c1 14.7%
Nc1nc(SCC(=O)Nc2ncc(C(F)(F)F)cc2Cl)n[nH]1 1.49%
O=C(CSc1ncccn1)Nc1ccc(S(=O)(=O)N2CCCCC2)cc1 -1.15%
COc1ccccc1NC(=O)CSc1nccc(=O)[nH]1 28.1%
COc1ccccc1N1CCN(C(=O)CSc2nc(N)cc(=O)[nH]2)CC1 -20.8%
CC1=C(C(=O)OCc2ccccc2)C(c2ccoc2)C(C#N)=C(N)O1 (stereo not given) 5.93%
CC(NC(=O)C(=O)N/N=C\c1ccc([N+](=O)[O-])cc1)c1ccccc1 (stereo not given) 9.58%
CCOC(=O)/C(=C\c1cccnc1)C(=O)c1cc(C(C)=O)c(Nc2ccccc2)s1 -7.24%
Cc1ccc(NC(=O)COC(=O)Cc2csc(-c3ccc(Cl)cc3)n2)cc1C 5.09%
CCOC(=O)N1CCC(N(C(=O)Nc2cccc(OC)c2)C(C)CC)CC1 (stereo not given) 7.02%
CCN(CC)CCN1C(=O)C(=O)/C(=C(/O)c2ccncc2)C1c1ccccc1 (stereo not given) 45.4%
CCC1CCCCN1S(=O)(=O)c1ccc(NC(=O)CSc2ncccc2C(=O)O)cc1 (stereo not given) -3.83%
CC1CCN(S(=O)(=O)c2ccc(NC(=O)Cc3ccccc3)cc2)CC1 2.2%
O=C(CSc1nc(-c2ccccc2)c(-c2ccccc2)o1)Nc1nnc(-c2ccccc2)s1 5.34%
Nc1cc(=O)[nH]c(SCC(=O)Nc2nnc(-c3ccccc3)s2)n1 34.9%
CC(=O)N1c2ccccc2C(=O)C1N1CCCCC1 (stereo not given) 7.9%
CCn1c(SCC(=O)c2[nH]c(C)c(C(C)=O)c2C)nnc1-c1cccs1 12.2%
CC(C)CCNC(=O)C1CC(c2cccc([N+](=O)[O-])c2)=NO1 (stereo not given) 3.11%
O=C(CC12CC3CC(C1)CC(CC(=O)N1CCCC1)(C3)C2)N1CCCC1 1.98%
NC(=O)CC[C@H](NC(=O)c1ccc(F)cc1)C(=O)OCC(=O)Nc1ccc(N2CCOCC2)cc1 -1.82%
C=C(C)c1cccc(C(C)(C)NC(=O)NCc2ccncc2)c1 5.4%
Fc1ccccc1-c1[nH]ncc1-c1nnnn1-c1ccccc1 6.84%
COc1ccc(N2CCN(c3oc(-c4ccccc4OC)nc3C#N)CC2)cc1 0.71%
CCOC(=O)N1CCN(c2cc(C)c(C(C)=O)cc2F)CC1 14.4%
O=C(CN1C(=O)C2C3CC(C(Br)C3Br)C2C1=O)N1CCN(Cc2ccccc2)CC1 (stereo not given) -4.45%
O=C(CN1C(=O)C2C3c4ccccc4C(c4ccccc43)C2C1=O)N1CCOCC1 (stereo not given) 4.26%
CCCCOCCCNC(=O)CC(C)c1ccccc1 (stereo not given) 1.77%
CCOC(=O)N1CCN(C(=O)c2ccc3c(=O)n(Cc4ccc(Cl)cc4)c(=S)[nH]c3c2)CC1 -6.9%
CCCCn1c(=S)[nH]c2c(oc3ccc(Cl)cc32)c1=O 21.5%
O=C(COC(=O)/C=C/c1ccc(Cl)cc1Cl)NCCC1=CCCCC1 3.27%
Cc1ccccc1Nc1nnc(SCc2cc(=O)n3ccsc3n2)s1 28.1%
O=c1cc(CSc2nnc(Nc3ccccc3)s2)nc2sccn12 24.3%
C/C(=C\C(=O)O)C12CC3CC(CC(C3)C1)C2 11.6%
COc1ccc(NC(=O)/C=C/c2c(Cl)nc3ccccn23)cc1 -6.42%
CC(C)C[C@H](NC(=O)Nc1ccc(Oc2ccccc2)cc1)C(=O)O 38.9%
CCc1ccccc1NC(=O)N[C@H](C(=O)O)C(C)CC (stereo not given in full) 23.6%
COC(=O)[C@H](C)NC(=O)Nc1ccc(Oc2ccccc2)cc1 -1.77%
CCC(C)[C@H](NC(=O)Nc1ccc(S(N)(=O)=O)cc1)C(=O)O (stereo not given in full) 4.8%
CCc1c(C)sc2nc3c(C(=O)N4CCOCC4)cc(C(=O)c4ccccc4O)cn3c(=O)c12 5.44%
Cc1noc(C)c1C1(O)CCCCCCCCCCC1 0.02%
CSc1nc2ccccc2s1 13.1%
